Measurements from PubChem BioAssay AID1159580 (chemical genetic matrix, 2015).
In all, about 5,500 compounds went through this assay and about 2,000 (36%) were called active. About 18% were inconclusive and are not listed. Cut-off read from the data, not from the text of the source: active = normalized growth mostly below about 0.91 (no sharp cut-off); inconclusive = no clear call, values can overlap the other calls; inactive = mostly above about 0.92. The list shows a part of the results.

Experiment: chemical genetic growth profiling, strain panel (AID 1159580);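 note: tested at 20 µM; growth read once vehicle control cultures reached saturation at 30 °C; 1 = growth at the plate median or of vehicle wells; lower values mean less growth of the strain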
Settings: growth OD
[1] = S. cerevisiae deletion strains, locus YAL013W, strain DEP1, active compounds read low
[2] = S. cerevisiae deletion strains, locus YBR229C, strain ROT2, active compounds read low
[3] = S. cerevisiae deletion strains, locus YCL061C, strain MRC1, active compounds read low
[4] = S. cerevisiae deletion strains, locus YDL101C, strain DUN1, active compounds read low
[5] = S. cerevisiae deletion strains, locus YDR150W, strain NUM1, active compounds read low
[6] = S. cerevisiae deletion strains, locus YEL061C, strain CIN8, active compounds read low
[7] = S. cerevisiae deletion strains, locus YGR078C, strain PAC10, active compounds read low
[8] = S. cerevisiae deletion strains, locus YHR030C, strain SLT2, active compounds read low
[9] = S. cerevisiae deletion strains, locus YHR087W, strain rtc3, active compounds read low
[10] = S. cerevisiae deletion strains, locus YJL187C, strain SWE1, active compounds read low
[11] = S. cerevisiae deletion strains, locus YJR043C, strain POL32, active compounds read low
[12] = S. cerevisiae deletion strains, locus YJR075W, strain HOC1, active compounds read low
[13] = S. cerevisiae deletion strains, locus YLR039C, strain RIC1, active compounds read low
[14] = S. cerevisiae deletion strains, locus YLR058C, strain SHM2 (second series), active compounds read low
[15] = S. cerevisiae deletion strains, locus YLR085C, strain ARP6, active compounds read low
[16] = S. cerevisiae deletion strains, locus YLR262C, strain YPT6, active compounds read low
[17] = S. cerevisiae deletion strains, locus YML094W, strain GIM5, active compounds read low
[18] = S. cerevisiae deletion strains, locus YMR219W, strain ESC1, active compounds read low
[19] = S. cerevisiae deletion strains, locus YMR263W, strain SAP30, active compounds read low
[20] = S. cerevisiae deletion strains, locus YNL153C, strain GIM3, active compounds read low
[21] = S. cerevisiae deletion strains, locus YNL298W, strain CLA4 (second series), active compounds read low
[22] = S. cerevisiae deletion strains, locus YNL322C, strain KRE1, active compounds read low
[23] = S. cerevisiae deletion strains, locus YNR030W, strain Alg12, active compounds read low
[24] = S. cerevisiae deletion strains, locus YPL055C, strain LGE1, active compounds read low
[25] = S. cerevisiae deletion strains, locus YPL241C, strain CIN2, active compounds read low
[26] = S. cerevisiae deletion strains, locus YPR135W, strain CTF4, active compounds read low
[27] = S. cerevisiae deletion strains, locus YDL134C, strain PPH21, active compounds read low
[28] = S. cerevisiae deletion strains, locus YKL190W, strain CNB1, active compounds read low
[29] = S. cerevisiae strains, strain wild type, active compounds read low

Measured: normalized growth

FC(F)(F)c1cc(-n2c(CCc3nc(-c4ccc(Cl)cc4)no3)n[nH]c2=S)cc(C(F)(F)F)c1
inactive: [1] 0.996 | [2] 0.991 | [3] 0.985 | [4] 0.946 | [5] 0.867 | [6] 1.04 | [7] 0.963 | S. cerevisiae deletion strains, locus YGR229C, strain SMI1, active compounds read low 0.991 | [8] 0.993 | [9] 1.03 | [10] 1.01 | [11] 0.978 | [12] 0.978 | [13] 1.05 | [14] 1.01 | [15] 0.97 | [16] 1.02 | [17] 1.03 | [18] 0.994 | [19] 0.957 | [20] 0.95 | [21] 0.981 | [22] 0.989 | [23] 0.975 | S. cerevisiae deletion strains, locus YOL006C, strain TOP1, active compounds read low 0.994 | [24] 0.994 | [25] 0.965 | [26] 0.879

O=C(O)CC(CC(=O)Nc1ccc(I)cc1F)c1ccc(C(F)(F)F)cc1 (configuration not stated)
inactive: [1] 0.99 | [2] 0.99 | [3] 0.978 | [4] 0.985 | [27] 0.981 | [5] 0.972 | [6] 1 | [7] 1 | [8] 1 | [9] 0.981 | [11] 1 | [12] 0.943 | [28] 1.01 | [13] 1.02 | [14] 0.975 | [15] 1 | [16] 1.02 | [17] 0.989 | [18] 0.984 | [19] 0.969 | S. cerevisiae deletion strains, locus YNL128W, strain TEP1, active compounds read low 0.995 | [20] 1.01 | [21] 1.05 | [22] 0.973 | [23] 0.927 | [24] 0.968 | [25] 0.986 | [26] 1.03 | [29] 1

O=C(NCc1nc(-c2ccc(C(F)(F)F)cc2)no1)Nc1ccc(F)cc1F
inactive: [1] 1.01 | [2] 0.987 | [4] 0.975 | [5] 1.03 | [6] 0.996 | [7] 0.996 | [8] 1.07 | [9] 0.973 | [10] 0.997 | [11] 1 | [12] 0.967 | [28] 1.01 | [13] 0.981 | [14] 1.01 | [15] 1.04 | [16] 1.02 | [17] 0.968 | [18] 1 | S. cerevisiae deletion strains, locus YMR307W, strain GAS1, active compounds read low 0.894 | [20] 0.987 | [21] 1.03 | [22] 1.02 | [23] 0.988 | [24] 0.846 | [25] 0.966 | [26] 1.01 | [29] 1.02
active: [27] 0.857

C=Cc1c(C)c2[n-]c1=Cc1[n-]c(c(CC)c1C)C=c1[n-]c3c(c1C)C(=O)C(C(=O)[O-])C=3c1[n-]c(c(C)c1CCC(=O)[O-])C=2.[Cu] (configuration not stated)
active: S. cerevisiae deletion strains, locus YAL030W, strain snc1, active compounds read low 1.09 [resistant] | S. cerevisiae deletion strains, locus YCR088W, strain abp1, active compounds read low 1.11 [resistant] | S. cerevisiae deletion strains, locus YDL040C, strain nat1, active compounds read low 1.08 [resistant] | S. cerevisiae deletion strains, locus YDR001C, strain nth1, active compounds read low 1.1 [resistant] | S. cerevisiae deletion strains, locus YDR069C, strain doa4, active compounds read low 1.12 [resistant] | S. cerevisiae deletion strains, locus YDR137W, strain rgp1, active compounds read low 1.16 [resistant] | S. cerevisiae deletion strains, locus YDR195W, strain ref2 1.28 [resistant] | S. cerevisiae deletion strains, locus YDR297W, strain sur2, active compounds read low 1.08 [resistant] | S. cerevisiae deletion strains, locus YDR334W, strain swr1, active compounds read low 1.11 [resistant] | S. cerevisiae deletion strains, locus YEL061C, strain CIN8 (second series), active compounds read low 1.09 [resistant] | S. cerevisiae deletion strains, locus YER016W, strain bim1, active compounds read low 1.09 [resistant] | S. cerevisiae deletion strains, locus YER111C, strain swi4, active compounds read low 1.09 [resistant] | S. cerevisiae deletion strains, locus YER155C, strain BEM2 (second series), active compounds read low 1.17 [resistant] | S. cerevisiae deletion strains, locus YGL227W, strain vid30, active compounds read low 1.1 [resistant] | S. cerevisiae deletion strains, locus YHR013C, strain ard1, active compounds read low 1.18 [resistant] | S. cerevisiae deletion strains, locus YJL095W, strain BCK1 (second series), active compounds read low 1.09 [resistant] | S. cerevisiae deletion strains, locus YJL115W, strain asf1, active compounds read low 1.11 [resistant] | S. cerevisiae deletion strains, locus YJL129C, strain trk1, active compounds read low 1.15 [resistant] | S. cerevisiae deletion strains, locus YJL154C, strain vps35, active compounds read low 1.09 [resistant] | [10] 1.08 [resistant] | S. cerevisiae deletion strains, locus YKR026C, strain gcn3, active compounds read low 1.1 [resistant] | S. cerevisiae deletion strains, locus YKR091W, strain srl3, active compounds read low 1.08 [resistant] | S. cerevisiae deletion strains, locus YLL026W, active compounds read low 1.08 [resistant] | S. cerevisiae deletion strains, locus YLL041C, strain sdh2, active compounds read low 1.08 [resistant] | S. cerevisiae deletion strains, locus YMR125W, strain sto1, active compounds read low 1.13 [resistant] | S. cerevisiae deletion strains, locus YMR129W, active compounds read low 1.08 [resistant] | S. cerevisiae deletion strains, locus YMR231W, strain pep5, active compounds read low 1.08 [resistant] | S. cerevisiae deletion strains, locus YNL071W, strain lat1, active compounds read low 1.09 [resistant] | S. cerevisiae deletion strains, locus YNR049C, strain mso1, active compounds read low 1.09 [resistant] | S. cerevisiae deletion strains, locus YOR265W, strain rbl2, active compounds read low 1.09 [resistant] | S. cerevisiae deletion strains, locus YPL106C, strain sse1, active compounds read low 1.16 [resistant] | S. cerevisiae deletion strains, locus YPL240C, strain hsp82, active compounds read low 1.09 [resistant]
inactive: S. cerevisiae deletion strains, locus YAL021C, strain ccr4, active compounds read low 1.07 | S. cerevisiae deletion strains, locus YAL026C, strain drs2, active compounds read low 1.02 | S. cerevisiae deletion strains, locus YBL061C, strain skt5, active compounds read low 1.08 | S. cerevisiae deletion strains, locus YBR009C, strain hhf1, active compounds read low 1.02 | S. cerevisiae deletion strains, locus YBR023C, strain chs3, active compounds read low 1.07 | S. cerevisiae deletion strains, locus YBR171W, strain sec66, active compounds read low 1.09 | S. cerevisiae deletion strains, locus YBR231C, strain swc5, active compounds read low 1.08 | S. cerevisiae deletion strains, locus YBR279W, strain paf1, active compounds read low 1.06 | S. cerevisiae deletion strains, locus YCL011C, strain gbp2, active compounds read low 1.05 | S. cerevisiae deletion strains, locus YCL016C, strain dcc1, active compounds read low 1.03 | [3] 1.03 | S. cerevisiae deletion strains, locus YCL069W, strain vba3, active compounds read low 1.07 | S. cerevisiae deletion strains, locus YDL005C, strain med2, active compounds read low 1.08 | S. cerevisiae deletion strains, locus YDR159W, strain sac3, active compounds read low 1.09 | S. cerevisiae deletion strains, locus YDR335W, strain msn5, active compounds read low 1.02 | S. cerevisiae deletion strains, locus YDR392W, strain spt3, active compounds read low 1.11 | S. cerevisiae deletion strains, locus YEL003W, strain gim4, active compounds read low 1.03 | S. cerevisiae deletion strains, locus YEL037C, strain rad23, active compounds read low 1.07 | S. cerevisiae deletion strains, locus YER015W, strain faa2, active compounds read low 1.02 | S. cerevisiae deletion strains, locus YFR010W, strain ubp6, active compounds read low 1.1 | S. cerevisiae deletion strains, locus YGL167C, strain pmr1, active compounds read low 1.08 | S. cerevisiae deletion strains, locus YGL173C, strain kem1, active compounds read low 1.02 | S. cerevisiae deletion strains, locus YGL240W, strain doc1, active compounds read low 1.03 | S. cerevisiae deletion strains, locus YGL253W, strain hxk2, active compounds read low 1.02 | S. cerevisiae deletion strains, locus YHR027C, strain rpn1, active compounds read low 1.05 | [8] 0.992 | S. cerevisiae deletion strains, locus YHR079C, strain IRE1, active compounds read low 0.998 | S. cerevisiae deletion strains, locus YHR142W, strain chs7, active compounds read low 1.08 | S. cerevisiae deletion strains, locus YJL092W, strain hpr5, active compounds read low 1.07 | S. cerevisiae deletion strains, locus YJL095W, strain BCK1, active compounds read low 0.957 | S. cerevisiae deletion strains, locus YJL164C, strain tpk1, active compounds read low 1.05 | S. cerevisiae deletion strains, locus YJL166W, strain qcr8, active compounds read low 1.01 | S. cerevisiae deletion strains, locus YJR066W, strain TOR1, active compounds read low 0.957 | S. cerevisiae deletion strains, locus YKL160W, strain elf1, active compounds read low 1.06 | S. cerevisiae deletion strains, locus YLL001W, strain dnm1, active compounds read low 1.06 | S. cerevisiae deletion strains, locus YLR027C, strain aat2, active compounds read low 1.07 | S. cerevisiae deletion strains, locus YLR113W, strain HOG1, active compounds read low 0.999 | S. cerevisiae deletion strains, locus YLR221C, strain rsa3, active compounds read low 1.01 | S. cerevisiae deletion strains, locus YLR258W, strain gsy2, active compounds read low 1.07 | S. cerevisiae deletion strains, locus YLR262C, strain YPT6 (second series), active compounds read low 1.09 | S. cerevisiae deletion strains, locus YLR320W, strain mms22, active compounds read low 1.06 | S. cerevisiae deletion strains, locus YLR342W, strain FKS1, active compounds read low 1.04 | S. cerevisiae deletion strains, locus YLR357W, strain rsc2, active compounds read low 1.08 | S. cerevisiae deletion strains, locus YLR370C, strain arc18, active compounds read low 1.04 | S. cerevisiae deletion strains, locus YLR384C, strain iki3, active compounds read low 1.08 | S. cerevisiae deletion strains, locus YML120C, strain ndi1, active compounds read low 1.03 | S. cerevisiae deletion strains, locus YMR058W, strain fet3, active compounds read low 0.967 | S. cerevisiae deletion strains, locus YMR205C, strain PFK2, active compounds read low 1.11 | S. cerevisiae deletion strains, locus YNL183C, strain NPR1, active compounds read low 0.862 | S. cerevisiae deletion strains, locus YNL209W, strain ssb2, active compounds read low 1.04 | S. cerevisiae deletion strains, locus YNL248C, strain rpa49, active compounds read low 1.03 | S. cerevisiae deletion strains, locus YNL322C, strain KRE1 (second series), active compounds read low 1.08 | S. cerevisiae deletion strains, locus YOR001W, strain rrp6, active compounds read low 1.05 | S. cerevisiae deletion strains, locus YOR070C, strain gyp1, active compounds read low 1.05 | S. cerevisiae deletion strains, locus YOR080W, strain dia2, active compounds read low 1.06 | S. cerevisiae deletion strains, locus YOR083W, strain WHI5, active compounds read low 0.992 | S. cerevisiae deletion strains, locus YOR106W, strain vam3, active compounds read low 0.999 | S. cerevisiae deletion strains, locus YOR231W, strain MKK1, active compounds read low 1.01 | S. cerevisiae deletion strains, locus YOR270C, strain vph1, active compounds read low 1.15 | S. cerevisiae deletion strains, locus YOR290C, strain snf2, active compounds read low 1.06 | S. cerevisiae deletion strains, locus YPL051W, strain arl3, active compounds read low 1.07 | S. cerevisiae deletion strains, locus YPL078C, strain atp4, active compounds read low 1.03 | S. cerevisiae deletion strains, locus YPL256C, strain CLN2, active compounds read low 1.05

Cc1nc2sccn2c(=O)c1CCN1CCC(=C(c2ccccc2)c2ccc(F)cc2)CC1
inactive: [1] 0.965 | S. cerevisiae deletion strains, locus YAL040C, strain CLN3, active compounds read low 0.99 | S. cerevisiae deletion strains, locus YCL061C, strain MRC1 (second series), active compounds read low 0.993 | [5] 0.995 | S. cerevisiae deletion strains, locus YDR363W, strain ESC2, active compounds read low 0.985 | [12] 1.01 | [19] 0.992 | S. cerevisiae deletion strains, locus YNL175C, strain NOP13, active compounds read low 1.04 | S. cerevisiae deletion strains, locus YNL197C, strain WHI3, active compounds read low 1.05 | S. cerevisiae deletion strains, locus YNL224C, strain SQS1, active compounds read low 1.02 | [22] 0.956 | [25] 0.992
